Assay results from PubChem BioAssay (Tox21).
Inconclusive results are not listed. Entries that show only a call come without a potency. A number with no mark means an inactive call. Active and inactive are the calls of the source. The call rests on the fitted dose curve; in most records, active means well fitted inhibition curve with a large enough effect in the repeat runs; inconclusive means weak or mixed curves; inactive means flat fitted curve, though single readings scatter.

Test: qHTS assay to identify small molecule HDAC inhibitors (AID 1259364); further: top concentration of the series differs between compounds; nearly all actives have a fitted effect of over 45% in size
Conditions: HCT-116 HDAC-Glo I/II luminescence, 2 h; series mostly up to 92.4 µM
Text: U.S. Tox21 Program National Center for Advancing Translational Sciences [NCATS] NIH Chemical Genomics Center [NCGC] U.S. Environmental Protection Agency [EPA] National Institutes of Environmental Health Sciences [NIEHS] National Toxicology Program [NTP] U.S. Food and Drug Administration [FDA] Tox21 Assay Overview: Histone deacetylases (HDACs) are a group of epigenetic enzymes that regulate gene expression by histone deacetylation. HDACs are capable of introducing epigenetic modifications and such aberrations contribute to the onset and progression of several human diseases, thus making HDACs a popular therapeutic target. For identifying endogenous class I/II HDAC inhibitors a homogenous, luminogenic HDAC I/II cell based assay was used to measure the relative activity of class I and II HDACs from cells. Wild type HCT-116 cells were used to screen Tox21 libraries for identifying class I/II HDAC inhibitors.
Tox21 Assay Protocol Summary: HCT-116 cells were dispensed at 1,500 per well in 5uL of culture medium into white solid bottom 1536-well plates (Greiner Bio-One, Monroe, NC) using a Multidrop Combi (Thermo Scientific, Waltham, MA) dispenser. The assay plates were incubated at 37 C and 5% CO2 for an overnight, and then 23nL of compounds dissolved in DMSO and positive control were transferred using a Pintool station (Wako, San Diego, CA). The assay plates were incubated at 37C and 5% CO2 for 2hr. After compound treatment, 4uL of HDAC-Glo reagent (Promega Corporation, Madison, WI) was added to each well of the assay plates using Flying Reagent Dispenser (FRD, Aurora Discovery, San Diego, CA) and incubated the assay plates at room temperature for 30min. The luminescence signal was quantified using a ViewLux plate reader (Perkin Elmer, Shelton, CT).
For `Cc1c(C(C)C)c(=O)n(-c2ccccc2)n1C`, the Potency was “inactive”. Molecule `O=c1[nH]c(=O)c2[nH]c(=O)[nH]c2[nH]1` has an activity change, negative = inhibition of 11.3% [at 8.39 µM]. In the case of `O=C1OC(=O)c2cc(Oc3ccc4c(c3)C(=O)OC4=O)ccc21`, the Potency was “inactive”. In the case of `CCCCC/C=C/CC(=O)OC`, the Potency was “inactive”. In the case of `O=C(O)Cc1cccc(-c2cc(CCCCCCc3ccc(O[C@H]4O[C@H](CO)[C@@H](O)[C@H](O)[C@@H]4O)c(-c4cccc(CC(=O)O)c4)c3)ccc2O[C@H]2O[C@H](CO)[C@@H](O)[C@H](O)[C@@H]2O)c1`, the activity change, negative = inhibition was 0.203% [at 0.349 µM]. In the case of `O=S(=O)(O)c1cc(O)ccc1O`, the Potency was “inactive”. With `CC(C)CCC(=O)CCC(C)C` the Potency was “inactive”. In the case of `CCCCCCCCC(=O)OCC`, the Potency was “inactive”. With `CO[Si](CCCS)(OC)OC` the Potency was “inactive”. With `CCN1CN(CC)CN(CC)C1` the Potency was “inactive”. With `C=CCOC(=O)c1ccc(C(=O)OCC=C)c(C(=O)OCC=C)c1` the Potency was “inactive”. For `CCOC(=O)OCC/C(SC(=O)OCC)=C(\C)N(C=O)Cc1cnc(C)nc1N`, the Potency was “inactive”. In the case of `O=C(O)C(=O)Nc1cccc(-c2nn[nH]n2)c1`, the Potency was “inactive”. For `CCC1COC(=O)O1` (stereo not given), the Potency was “inactive”. In the case of `CCCCCCCCCCCCCCCCI`, the activity change, negative = inhibition was 1.82% [at 19 µM]. For `NCCc1ccn[nH]1`, the Potency was “inactive”. In the case of `Cc1nc([N+](=O)[O-])cn1-c1ccc([N+](=O)[O-])cc1`, the Potency was “inactive”. In the case of `FC(F)(F)/C(=N\OCC1OCCO1)c1ccc(Cl)cc1`, the Potency was “inactive”. For `CCCCC(=O)N(C)C`, the Potency was “inactive”. For `CNC(=O)C(c1ccccc1)c1ccccc1`, the Potency was “inactive”. For `CCCCCCCC/C=C\CCCCCCCC(=O)OC[C@@H](O)[C@H]1OC[C@H](O)[C@H]1O`, the Potency was “inactive”. In the case of `CC(C)C(=O)c1ccccc1`, the Potency was “inactive”. For `COC(=O)CCC(=O)O`, the Potency was “inactive”. In the case of `C=C[C@@H](C)CCC=C(C)C`, the Potency was “inactive”. In the case of `CC(=O)OC(C)c1ccccc1` (stereo not given), the Potency was “inactive”. In the case of `CCOc1ccc(NC(=O)OC(C)C)cc1OCC`, the Potency was “inactive”. With `O=C1NC2NC(=O)NC2N1` (stereo not given) the Potency was “inactive”. For `SCCSCCS`, the Potency was “inactive”. In the case of `CC(=O)N(CC(O)CO)c1c(I)c(C(=O)NCC(O)CO)c(I)c(C(=O)NCC(O)CO)c1I` (stereo not given), the Potency was “inactive”. In the case of `NC(Cc1c[nH]c2ccccc12)C(=O)O` (stereo not given), the Potency was “inactive”. In the case of `O=[Si]=O`, the Potency was “inactive”. In the case of `CCCCC(CC)COC(=O)c1ccccc1` (stereo not given), the Potency was “inactive”. For `Cc1cccc(C(=O)O)c1[N+](=O)[O-]`, the Potency was “inactive”. With `Cc1cccc(Nc2ccncc2S(=O)(=O)NC(=O)NC(C)C)c1` the Potency was “inactive”. With `COc1ccc(N=Nc2cc(C)c(N=Nc3ccc(S(=O)(=O)O)cc3)cc2OC)cc1` the Potency was “inactive”. With `Nc1ccc(S(=O)(=O)NC(=O)c2ccccc2)cc1` the Potency was “inactive”. In the case of `CCC(O)C(C)(C)C` (stereo not given), the Potency was “inactive”. With `CN(C)CCOCCN(C)CCO` the Potency was “inactive”. With `CNC(=O)NC` the Potency was “inactive”. In the case of `CC(C)(c1ccc(Oc2ccc3c(c2)C(=O)OC3=O)cc1)c1ccc(Oc2ccc3c(c2)C(=O)OC3=O)cc1`, the Potency was “inactive”.
